The whole screen tested about 1,100 compounds, of which about 880 (80%) were called active. The set was probably picked from earlier hits. The list shows a part of the results. Entries with a potency or affinity are not part of this list. Unmarked numbers belong to inactive results. No rule for the calls is given here.
biological target: Induced myeloid leukemia cell differentiation protein Mcl-1 (Homo sapiens) (UniProt Q07820); test: Mcl-1/Noxa binding inhibitor potency, dose response, biochemical, TR-FRET (AID 1417); settings: Mcl-1/Noxa peptide interaction, cell-free TR-FRET (terbium/rhodamine), 2 h; at 54 µM (top of the series);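 also: 100% = protein plus peptide without compound and 0% = peptide alone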
Sequence (Q07820 whole entry, looked up): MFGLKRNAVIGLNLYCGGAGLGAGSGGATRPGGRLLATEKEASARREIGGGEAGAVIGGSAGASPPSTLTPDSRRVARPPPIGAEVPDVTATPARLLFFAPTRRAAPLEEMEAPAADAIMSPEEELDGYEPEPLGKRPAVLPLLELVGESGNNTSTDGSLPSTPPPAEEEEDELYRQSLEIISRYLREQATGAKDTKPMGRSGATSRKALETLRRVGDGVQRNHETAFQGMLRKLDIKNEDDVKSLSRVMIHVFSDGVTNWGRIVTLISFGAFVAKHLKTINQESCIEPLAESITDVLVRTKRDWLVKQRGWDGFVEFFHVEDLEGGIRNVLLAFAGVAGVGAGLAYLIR

Compound	percent of control (lower = inhibition)
CCN1C(=O)/C(=C2/Sc3ccc(OC)cc3N2C)SC1=Nc1cccc(O)c1	54.8%
CC1CCCCC1NC(=O)c1ccc2c(c1)[nH]c(=O)n2C1CCCC1 (stereo not drawn)	86.3%
COc1ccccc1C1NC=C([N+](=O)[O-])C=C1[N+](=O)[O-] (stereo not drawn)	111%
c1ccc(Nc2cccc(Nc3ccccc3)c2)cc1	60.5%
CN(C)c1ccc(NC(=O)/C=C/c2c(Cl)cccc2Cl)cc1	80.1%
Cn1c(=O)c2c(nc(NCc3ccco3)n2CC(O)COc2ccccc2)n(C)c1=O (stereo not drawn)	81.3%
N=C1/C(=C\c2ccc(-c3ccc(C(=O)O)cc3)o2)C(=O)N=C2SC=C(c3ccccc3)N12	-1.95% (active)
CN(C)c1ccc(NC(=O)Nc2cccc(Cl)c2)cc1	49.6% (active)
